Drawing on PubChem BioAssay (Tox21), this text covers Potency for nine compounds.

Experiment [1] can be described thus: Caspase-3/7 induction in HepG2 cells by small molecules, qHTS assay (AID 1346978). Also: nearly all actives have a fitted effect of over 15% in size. Also: potency is read from the fitted curve at half-maximal effect. In short, it runs like this:
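Caspase-3/7 induction was measured by Caspase-Glo 3/7 luminescence (30 min, room temperature) after a 17 hr compound exposure of wild-type HepG2 cells seeded at 2,000 per well and pre-incubated 5 hr.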

Experiment [2] can be described thus: Caspase-3/7 induction in CHO-K1 cells by small molecules, qHTS assay (AID 1346980). Also: nearly all actives have a fitted effect of over 15% in size. Also: potency is read from the fitted curve at half-maximal effect. The essentials: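 Luminescent Caspase-Glo 3/7 read (30min, room temperature) quantified apoptosis induction. Cells were wild-type CHO-K1, treated with compound for 17hr at 37 C and 5% CO2.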
A short description of experiment [3]: Caspase-3/7 induction in HepG2 cells by small molecules, qHTS cell viability counter screen (AID 1346981). Also: nearly all actives have a fitted effect of over 30% in size. Also: potency is read from the fitted curve at half-maximal effect. In short, it runs like this: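 CellTiter-Fluor fluorescence measured viability in the same wells used for Caspase-Glo 3/7. HepG2 (wild type) at 2,000 cells/well were pre-incubated 5 hr, dosed, and given reagent at 16 hr, with 1 hr further at 37C.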
For experiment [4], the target named is Nuclear receptor subfamily 1 group I member 2 (Homo sapiens) (UniProt O75469). As to the kind of experiment: Human pregnane X receptor (PXR) small molecule agonists, qHTS assay (AID 1346982). Also: nearly all actives have a fitted effect of over 35% in size. Also: potency is read from the fitted curve at half-maximal effect. In short, it runs like this:
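Agonist mode: luminescence from ONE-Glo after 24 h compound exposure at 37C in HepG2 cells carrying hPXR-responsive CYP3A4 luciferase, plated in charcoal-stripped serum medium 5 h beforehand.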

Experiment [5] has as its target Acetylcholinesterase (Homo sapiens) (UniProt P22303). As to the kind of experiment: Acetylcholinesterase (AChE) small molecule antagonists: colormetric cell-based qHTS assay (AID 1347395; calls by dose curve; also: nearly all actives have a fitted effect of over 30% in size; also: potency is read from the fitted curve at half-maximal effect). The essentials:
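Neuroblastoma line SH-SY5Y supplied the enzyme; cells were preincubated with compound for 30 min at 37 C and 5% CO2. Acetylthiocholine with DTNB was then added for 90 min at 37 C, and thiocholine was measured by colour.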

The target is the same in experiment [6]. As to the kind of experiment: Acetylcholinesterase (AChE) small molecule antagonists: enzyme-based qHTS assay (AID 1347397; calls by dose curve; also: nearly all actives have a fitted effect of over 55% in size). Conditions: Potency: AChE enzyme activity inhibition. In short, it runs like this: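 Colorimetric DTNB readout of acetylthiocholine hydrolysis, 10 min at room temperature, after 30 min room-temperature exposure of 50 mU/mL recombinant human enzyme to compound; DMSO vehicle control.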

For experiment [7] the target is unchanged. As to the kind of experiment: Acetylcholinesterase (AChE) small molecule antagonists: fluorescence cell-based qHTS assay (AID 1347398; calls by dose curve; also: nearly all actives have a fitted effect of over 50% in size). Conditions: Potency: AChE activity. The essentials:
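Cellular AChE activity read as thiocholine from acetylthiocholine hydrolysis, detected by Thiolite Green fluorescence at 490/520 nm after 40 min at room temperature. Compounds were pre-incubated 30 min at 37 C on adherent SH-SY5Y cells.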

Experiment [8] shares this target. In words: Acetylcholinesterase (AChE) small molecule antagonists: enzyme-based qHTS assay with human liver microsomes (AID 1347399; calls by dose curve; also: nearly all actives have a fitted effect of over 60% in size). The note with it: Potency: qHTS inhibition. In short, it runs like this: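 Recombinant human AChE (50 mU/mL in the enzyme mix) and human liver microsomes (0.25 mg/mL final) were preincubated with compound and NADPH (0.25 mg/mL final) for 30 min at 37 C. Acetylthiocholine/DTNB was then added; thiocholine was read colorimetrically after 10 min at room temperature.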

In experiment [9] the target is Cytochrome P450 2C19 (Homo sapiens) (UniProt P33261). As to the kind of experiment: Cytochrome P450 Family 2 Subfamily C Member 19 (CYP2C19) small molecule antagonists: luciferase reporter qHTS assay (AID 1671197). Also: nearly all actives have a fitted effect of over 65% in size. Also: potency is read from the fitted curve at half-maximal effect. The essentials:
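P450-Glo CYP2C19 screening system; proluciferin substrate; DMSO compound stocks; 10 min RT preincubation; NADPH regeneration, 1 h at 37C; luciferin detection reagent, 20 min RT; luminescence as RLU.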

The target of experiment [10] is Cytochrome P450 2C9 (Homo sapiens) (UniProt P11712). In words: Cytochrome P450 Family 2 Subfamily C Member 9 (CYP2C9) small molecule antagonists: luciferase reporter qHTS assay (AID 1671198). Also: nearly all actives have a fitted effect of over 50% in size. Also: potency is read from the fitted curve at half-maximal effect. The essentials:
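Enzyme-substrate mix preincubated with compound 10 min at room temperature; reaction started with NADPH regeneration solution, 1 h 37C. Luminescent luciferin product read after 20 min detection reagent.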

For experiment [11], the target named is Cytochrome P450 1A2 (Homo sapiens) (UniProt P05177). In words: Cytochrome P450 Family 1 Subfamily A Member 2 (CYP1A2) small molecule antagonists: luciferase reporter qHTS assay (AID 1671199). Also: series mostly up to about 120 µM; nearly all actives have a fitted effect of over 50% in size. The essentials: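 Luminescence from luciferin formed by CYP1A2 from a proluciferin substrate, read 20 min after detection reagent. Compound was pre-incubated 10 min with enzyme-substrate, and reaction started with NADPH regeneration solution for 1 h at room temperature; furafylline control.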
Sequence of Cytochrome P450 1A2 (Homo sapiens) (P05177 whole entry, looked up): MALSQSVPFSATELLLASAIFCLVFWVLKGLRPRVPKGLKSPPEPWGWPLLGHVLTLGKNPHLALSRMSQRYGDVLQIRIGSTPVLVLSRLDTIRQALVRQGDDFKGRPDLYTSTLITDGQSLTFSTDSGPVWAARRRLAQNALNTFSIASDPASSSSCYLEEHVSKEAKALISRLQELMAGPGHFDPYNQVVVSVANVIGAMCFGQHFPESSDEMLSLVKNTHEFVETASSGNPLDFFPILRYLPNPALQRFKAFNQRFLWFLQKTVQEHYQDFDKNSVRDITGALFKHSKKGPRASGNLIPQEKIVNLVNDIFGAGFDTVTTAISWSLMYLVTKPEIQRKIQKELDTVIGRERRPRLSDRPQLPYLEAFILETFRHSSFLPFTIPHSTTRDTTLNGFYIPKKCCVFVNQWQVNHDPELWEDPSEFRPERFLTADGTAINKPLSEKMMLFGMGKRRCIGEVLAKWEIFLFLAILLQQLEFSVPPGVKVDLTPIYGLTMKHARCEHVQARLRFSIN

Experiment [12] addresses Voltage-gated inwardly rectifying potassium channel KCNH2 (Homo sapiens) (UniProt Q12809). In words: Human Ether-a-go-go-Related Gene (hERG) channel small molecule antagonists: fluorescence cell-based qHTS assay (AID 1671200). Also: nearly all actives have a fitted effect of over 50% in size. Also: potency is read from the fitted curve at half-maximal effect. The essentials:
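Measured: Tl+ flux via fluorescence (480/540 nm) in hERG-expressing U2OS cells after 1 h dye loading at room temperature.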

Experiment [13] has as its target Cytochrome P450 3A4 (Homo sapiens) (UniProt P08684). As to the kind of experiment: Cytochrome P450 Family 3 Subfamily A Member 4 (CYP3A4) small molecule antagonists: luciferase reporter qHTS assay (AID 1671201). Also: nearly all actives have a fitted effect of over 50% in size. Also: potency is read from the fitted curve at half-maximal effect. The essentials: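 Setup: enzyme-substrate mix, compound pin transfer, 10 min RT. Reaction: NADPH regeneration solution, 1 h RT. Readout: detection reagent stops turnover, luminescence measured after 20 min, expressed in relative luminescence units.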

Experiment [14] addresses Cytochrome P450 2D6 (Homo sapiens) (UniProt P10635). In words: Cytochrome P450 Family 2 Subfamily D Member 6 (CYP2D6) small molecule antagonists: luciferase reporter qHTS assay (AID 1671196). Also: nearly all actives have a fitted effect of over 50% in size. Also: potency is read from the fitted curve at half-maximal effect. The essentials: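 CYP2D6 activity was followed as luminescence from its luciferin product after a 1 h NADPH-driven reaction at room temperature. Enzyme-substrate mix and compound were pre-incubated for 10 min, and the signal was read 20 min after adding detection reagent.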

SMILES strings stand for the structures. Values without a mark were called inactive. Inconclusive results are not listed. The source made the active and inactive calls. Unless noted, calls follow the shape of the dose curve; as a rule, active = well fitted curve in the direction sought with a large enough effect in the repeat runs; inconclusive = weak or mixed curves; inactive = no such curve, though single readings can be large; an effect the other way counts as inactive or inconclusive.

Sequence of Acetylcholinesterase (Homo sapiens) (P22303 whole entry, looked up): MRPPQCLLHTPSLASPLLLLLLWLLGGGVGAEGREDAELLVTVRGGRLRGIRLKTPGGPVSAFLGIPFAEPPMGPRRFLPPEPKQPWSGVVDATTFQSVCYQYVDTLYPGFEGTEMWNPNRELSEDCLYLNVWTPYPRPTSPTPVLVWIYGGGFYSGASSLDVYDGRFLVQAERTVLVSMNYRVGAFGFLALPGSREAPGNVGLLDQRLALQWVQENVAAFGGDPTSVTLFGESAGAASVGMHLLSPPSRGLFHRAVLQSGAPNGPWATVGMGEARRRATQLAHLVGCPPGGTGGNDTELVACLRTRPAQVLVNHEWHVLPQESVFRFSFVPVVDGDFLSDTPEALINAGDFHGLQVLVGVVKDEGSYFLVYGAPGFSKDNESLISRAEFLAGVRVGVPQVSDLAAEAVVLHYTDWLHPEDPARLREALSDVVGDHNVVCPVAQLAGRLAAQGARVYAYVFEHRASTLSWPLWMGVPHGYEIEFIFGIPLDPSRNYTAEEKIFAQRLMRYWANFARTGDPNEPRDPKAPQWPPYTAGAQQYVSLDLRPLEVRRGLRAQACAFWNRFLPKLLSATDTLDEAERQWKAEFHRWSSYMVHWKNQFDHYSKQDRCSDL
Sequence of Cytochrome P450 2D6 (Homo sapiens) (P10635 whole entry, looked up): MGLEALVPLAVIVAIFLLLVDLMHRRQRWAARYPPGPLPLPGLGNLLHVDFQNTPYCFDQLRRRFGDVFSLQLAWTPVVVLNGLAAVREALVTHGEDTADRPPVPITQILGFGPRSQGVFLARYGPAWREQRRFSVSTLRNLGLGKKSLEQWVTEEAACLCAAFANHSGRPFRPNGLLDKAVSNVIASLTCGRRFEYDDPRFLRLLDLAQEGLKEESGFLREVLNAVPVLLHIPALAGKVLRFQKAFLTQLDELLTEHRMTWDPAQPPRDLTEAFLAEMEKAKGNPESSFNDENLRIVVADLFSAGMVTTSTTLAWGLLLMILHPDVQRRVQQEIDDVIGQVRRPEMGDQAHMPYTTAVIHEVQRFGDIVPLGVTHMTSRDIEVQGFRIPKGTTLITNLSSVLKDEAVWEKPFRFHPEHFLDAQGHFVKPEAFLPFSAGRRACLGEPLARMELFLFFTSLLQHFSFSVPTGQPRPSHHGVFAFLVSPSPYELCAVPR
Sequence of Cytochrome P450 3A4 (Homo sapiens) (P08684 whole entry, looked up): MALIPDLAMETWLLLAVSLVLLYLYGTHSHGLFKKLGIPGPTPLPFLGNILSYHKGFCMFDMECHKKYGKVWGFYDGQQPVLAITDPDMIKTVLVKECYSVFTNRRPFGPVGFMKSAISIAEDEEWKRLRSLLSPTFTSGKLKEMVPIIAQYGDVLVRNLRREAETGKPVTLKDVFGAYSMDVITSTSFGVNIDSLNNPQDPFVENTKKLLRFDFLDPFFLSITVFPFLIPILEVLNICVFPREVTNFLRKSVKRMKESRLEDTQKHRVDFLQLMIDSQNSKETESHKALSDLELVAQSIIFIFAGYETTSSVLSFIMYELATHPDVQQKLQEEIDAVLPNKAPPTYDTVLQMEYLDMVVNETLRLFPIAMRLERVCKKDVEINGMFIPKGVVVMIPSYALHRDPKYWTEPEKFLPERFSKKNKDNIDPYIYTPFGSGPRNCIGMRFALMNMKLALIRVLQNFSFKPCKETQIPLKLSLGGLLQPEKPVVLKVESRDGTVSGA
Sequence of Nuclear receptor subfamily 1 group I member 2 (Homo sapiens) (O75469 whole entry, looked up): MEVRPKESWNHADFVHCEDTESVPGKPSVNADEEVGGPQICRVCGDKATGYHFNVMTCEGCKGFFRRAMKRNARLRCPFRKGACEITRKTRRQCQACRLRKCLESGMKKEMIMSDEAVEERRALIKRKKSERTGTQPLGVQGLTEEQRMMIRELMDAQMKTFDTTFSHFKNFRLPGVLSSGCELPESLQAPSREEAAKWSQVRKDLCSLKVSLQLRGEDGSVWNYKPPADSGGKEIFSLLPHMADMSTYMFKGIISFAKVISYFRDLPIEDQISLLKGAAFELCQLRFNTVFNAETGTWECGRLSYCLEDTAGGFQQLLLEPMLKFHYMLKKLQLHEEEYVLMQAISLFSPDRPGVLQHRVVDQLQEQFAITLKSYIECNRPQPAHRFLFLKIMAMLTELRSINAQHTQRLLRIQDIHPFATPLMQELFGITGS
Sequence of Cytochrome P450 2C19 (Homo sapiens) (P33261 whole entry, looked up): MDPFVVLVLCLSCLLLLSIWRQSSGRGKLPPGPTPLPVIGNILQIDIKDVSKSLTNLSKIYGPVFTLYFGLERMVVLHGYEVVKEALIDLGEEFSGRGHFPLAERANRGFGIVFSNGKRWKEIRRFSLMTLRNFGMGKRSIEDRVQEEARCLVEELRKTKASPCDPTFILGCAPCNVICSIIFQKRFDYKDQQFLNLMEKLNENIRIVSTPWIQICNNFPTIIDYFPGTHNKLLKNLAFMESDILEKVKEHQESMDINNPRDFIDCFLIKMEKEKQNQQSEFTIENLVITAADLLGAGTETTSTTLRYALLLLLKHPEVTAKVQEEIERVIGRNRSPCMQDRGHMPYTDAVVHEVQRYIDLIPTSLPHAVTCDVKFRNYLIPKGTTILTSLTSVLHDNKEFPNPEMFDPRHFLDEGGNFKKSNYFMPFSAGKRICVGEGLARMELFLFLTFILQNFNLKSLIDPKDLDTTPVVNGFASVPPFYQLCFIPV
Sequence of Voltage-gated inwardly rectifying potassium channel KCNH2 (Homo sapiens) (Q12809 whole entry, looked up): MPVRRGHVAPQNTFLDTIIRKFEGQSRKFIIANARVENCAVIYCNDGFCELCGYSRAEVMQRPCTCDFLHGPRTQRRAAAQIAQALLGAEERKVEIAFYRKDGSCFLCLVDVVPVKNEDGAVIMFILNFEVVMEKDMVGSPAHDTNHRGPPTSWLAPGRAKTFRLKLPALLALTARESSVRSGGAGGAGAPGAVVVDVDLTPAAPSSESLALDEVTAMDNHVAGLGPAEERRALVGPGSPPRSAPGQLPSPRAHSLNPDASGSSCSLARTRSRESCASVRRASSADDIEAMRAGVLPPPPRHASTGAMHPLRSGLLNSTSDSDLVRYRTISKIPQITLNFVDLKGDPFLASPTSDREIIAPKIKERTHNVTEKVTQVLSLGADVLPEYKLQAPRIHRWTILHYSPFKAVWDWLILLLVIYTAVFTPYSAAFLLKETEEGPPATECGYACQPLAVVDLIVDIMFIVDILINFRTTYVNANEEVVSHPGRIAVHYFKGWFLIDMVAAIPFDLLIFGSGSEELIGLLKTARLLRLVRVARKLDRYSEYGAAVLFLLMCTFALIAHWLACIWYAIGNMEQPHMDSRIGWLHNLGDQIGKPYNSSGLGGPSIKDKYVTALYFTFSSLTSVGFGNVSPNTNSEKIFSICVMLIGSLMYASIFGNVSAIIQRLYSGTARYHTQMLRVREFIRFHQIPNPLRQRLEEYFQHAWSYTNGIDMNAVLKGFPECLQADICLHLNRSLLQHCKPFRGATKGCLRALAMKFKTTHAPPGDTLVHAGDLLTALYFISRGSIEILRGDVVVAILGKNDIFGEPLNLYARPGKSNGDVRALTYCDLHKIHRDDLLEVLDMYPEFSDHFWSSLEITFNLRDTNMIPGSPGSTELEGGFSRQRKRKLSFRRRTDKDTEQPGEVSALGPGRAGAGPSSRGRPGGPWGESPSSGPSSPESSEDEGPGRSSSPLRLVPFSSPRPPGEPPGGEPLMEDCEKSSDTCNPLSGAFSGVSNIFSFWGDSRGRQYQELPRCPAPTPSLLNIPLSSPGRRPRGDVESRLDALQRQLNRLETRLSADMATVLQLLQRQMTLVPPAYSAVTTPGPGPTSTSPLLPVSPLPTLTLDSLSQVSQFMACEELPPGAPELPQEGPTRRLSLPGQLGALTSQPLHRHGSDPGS
Sequence of Cytochrome P450 2C9 (Homo sapiens) (P11712 whole entry, looked up): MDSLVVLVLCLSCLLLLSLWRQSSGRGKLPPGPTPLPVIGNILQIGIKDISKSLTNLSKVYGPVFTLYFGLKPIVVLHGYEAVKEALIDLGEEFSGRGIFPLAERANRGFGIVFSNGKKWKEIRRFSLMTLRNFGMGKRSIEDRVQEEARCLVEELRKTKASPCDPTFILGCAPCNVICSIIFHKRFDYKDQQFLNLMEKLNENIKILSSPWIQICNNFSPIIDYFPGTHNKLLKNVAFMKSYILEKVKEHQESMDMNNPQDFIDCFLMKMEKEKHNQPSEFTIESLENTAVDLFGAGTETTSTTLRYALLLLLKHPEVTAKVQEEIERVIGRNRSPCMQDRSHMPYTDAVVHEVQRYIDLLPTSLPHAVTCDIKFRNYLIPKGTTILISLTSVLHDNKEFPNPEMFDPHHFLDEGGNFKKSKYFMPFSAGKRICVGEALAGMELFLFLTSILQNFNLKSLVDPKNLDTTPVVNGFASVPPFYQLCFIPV

For the compound `CCC(C)Br` (stereo not given), the Potency result in experiment [1], in [2], in experiment [3], in experiment [4], in experiment [5] and in experiment [6] was “inactive” each time. In addition, the Potency result in experiment [7], in experiment [8], in experiment [9], in [10], in [11] and in experiment [12] was “inactive” throughout. Further, in [13], the Potency result was “inactive”.

`Cc1ccccc1OP(=O)(Oc1ccccc1C)Oc1ccccc1C`: the Potency result in experiment [1], in experiment [2], in experiment [3], in experiment [5], in [6] and in experiment [7] was “inactive” in each case. In addition, the Potency entry in experiment [13] is “inactive”. Further, the Potency was 27.4 µM (active) in experiment [4], 1.6 µM (active) in [9] and 5.66 µM (active) in [10].

Regarding `O=[N+]([O-])c1cccc2cccc([N+](=O)[O-])c12`, the Potency result in experiment [1], in experiment [2], in [3], in experiment [6], in [8] and in experiment [10] was “inactive” throughout. In addition, the Potency entry in experiment [12] is “inactive”. Further, the Potency in experiment [4] is 30.8 µM (active); in [5], 20.1 µM (active).

Consider `Oc1cc(Cl)cc(Cl)c1`, for which the Potency result in experiment [1], in [2], in experiment [3], in [5], in [6] and in experiment [7] was “inactive” each time. The Potency result in experiment [8], in experiment [12] and in [13] was “inactive” each time. Further, the Potency is 69.3 µM (active) in experiment [4] and 71.7 µM (active) in [14].

With `C=C(C)C(=O)[O][Sn]([CH2]CCC)([CH2]CCC)[CH2]CCC`, the Potency in experiment [1] was 2.17 µM (active); in experiment [2], 0.433 µM (active); in experiment [3], 2.43 µM (active); in [4] it was 0.193 µM (active); in experiment [14] it was 2.24 µM (active); in experiment [10] it was 11.2 µM (active). For the same compound, the Potency was 4.9 µM (active) in [12] and 22.4 µM (active) in [13]. For the same compound, the Potency result in experiment [5], in experiment [7] and in [8] was “inactive” in each case.

Take `Cc1ccn2nc(S(=O)(=O)Nc3c(F)cccc3F)nc2n1`: the Potency result in [1], in experiment [2], in experiment [3], in experiment [4], in experiment [5] and in [6] was “inactive” each time. The Potency entry in experiment [7], in experiment [8], in experiment [9], in experiment [11], in experiment [12] and in experiment [13] was “inactive” each time. Also, in [10], the Potency was 39.9 µM (active).

In the case of `CC#C[C@]1(O)CC[C@H]2[C@@H]3C[C@H](C)C4=CC(=O)CC[C@]4(C)[C@H]3CC[C@@]21C`, the Potency entry in experiment [1], in experiment [2], in experiment [3], in experiment [5], in [6] and in [7] was “inactive” in each case. Besides, the Potency result in [8] and in experiment [12] was “inactive” each time. Also, the Potency was 23.7 µM (active) in [4], 9.77 µM (active) in experiment [9] and 17.4 µM (active) in experiment [10].

`O=C(Cl)c1ccccc1F`: the Potency result in experiment [1], in [2], in experiment [3], in experiment [4], in experiment [5] and in experiment [6] was “inactive” throughout. Moreover, the Potency result in experiment [7], in [8], in [12] and in experiment [13] was “inactive” in each case.

For `CCCCON=O`, the Potency result in experiment [1], in experiment [2], in experiment [3], in experiment [4], in experiment [5] and in experiment [7] was “inactive” each time. The Potency result in [8], in experiment [14], in [10], in [11], in experiment [12] and in experiment [13] was “inactive” throughout.
